SSB-PriA inh = inhibitors of Klebsiella pneumoniae PriA binding to SSB C-terminal tail; AlphaScreen SSBct-PriA binding, biotinylated peptide; inhibition, % at 33 µM; actives 0.6% (n = 430,000); in the data active = inhibition mostly above about 37%, no sharp cut-off; inactive = mostly below about 20%;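 note: plate controls were negative control peptide for no effect and reference peptide for full effect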
BoNT-A LC inh2 = blocks Botulinum neurotoxin A light chain protease | multiplex microsphere protease substrate cleavage, flow cytometry | inhibition, % at 10 µM | actives 0.17% (n = 360,000); note: plate controls were buffer without enzyme for full effect and enzyme alone for no effect
Autofluor counter = counter-screen for toxin protease inhibitors: compound fluorescence. compound autofluorescence counterscreen, microsphere flow cytometry; stronger effect = higher value. fluorescence intensity (no concentration beside the values). actives 3.1% (n = 360,000). AID 624483; in the data active = fluorescence intensity above about 16000; inconclusive = no clear call, values can overlap the other calls
Anthrax LF prot = inhibitors of Bacillus anthracis lethal factor protease. multiplex microsphere protease cleavage assay, LF. inhibition, % at 10 µM. actives 0.12% (n = 360,000). AID 588501; note: plate controls were buffer without enzyme for full effect and enzyme alone for no effect
BoNT-F LC inh = inhibitors of Botulinum neurotoxin F light chain protease | actives 0.22% (n = 360,000) | Multiplex microsphere protease cleavage assay, flow cytometry | inhibition, % at 10 µM | AID 588497; in the data active = inhibition above about 35%, passing the limit was not always enough; inconclusive = no clear call, values can overlap the other calls; note: plate controls were buffer without enzyme for full effect and enzyme alone for no effect
Active calls of the source: *; ? = inconclusive; . = no result shown. A selection: hits, their analogues and other compounds. The true share with any hit is near 3.1%. Cut-off read from the data, not from the text of the source, unless noted: active = inhibition above about 30%; inconclusive = no clear call, values can overlap the other calls; inactive = below that.

SMILES	SSB-PriA inh	BoNT-A LC inh2	Autofluor counter	Anthrax LF prot	BoNT-F LC inh
CCOC(=O)C1=C(CN2c3ccccc3CC2C)NC(=O)NC1c1ccccc1 (configuration not stated)	31.3	54.5*	2062	43.9*	15.9
COc1cc(OC)cc(C(=O)Nc2ncc3c(n2)CC(C)CC3=O)c1 (configuration not stated)	-2.9	0.8	2092	-1.3	5.4
COc1ccc2sc(N(Cc3ccccc3)C(=O)c3ccc(S(=O)(=O)N(C)C)cc3)nc2c1	-10.0	.	.	.	.
N#C/C(=C\c1ccccc1)C(=O)NC1CC1	-2.5	-1.1	3093	-2.9	7.8
CCOC(=O)CSc1nc2cc(C(=O)N3CCCC3)ccc2c(=O)n1Cc1ccccc1	-10.5	-0.1	4169	1.7	0.0
CSC(N)=NN=Cc1cc(C)ccc1O	-8.4	.	.	.	.
COc1ccc(CCn2c(O)c(C=NCCN3CCCCC3)c(=O)[nH]c2=O)cc1OC	0.8	4.4	20570*	1.6	6.3
COC(=O)C1CCN(C(=O)c2ccccc2Oc2ccccc2)CC1	-5.7	1.6	20014*	-4.0	1.1
Cc1ccc(N=Cc2cc(Cl)cc(Cl)c2O)nc1	-10.6	3.5	2526	-1.3	34.6*
O=S(=O)(c1ccc(F)cc1)c1nc(-c2ccccc2F)oc1N1CCCCC1	8.4	?	20089*	-5.5	3.3
O=[N+]([O-])c1ccccc1N=Nc1ccc(O)cc1	42.9*	-1.0	6406	-6.7	-0.7
Cc1oncc1C(=O)Nc1ccc2c(c1)N(CCC(C)C)C(=O)C(C)(C)CO2	-10.0	.	.	.	.
O=C(CCCOc1ccccc1)Nc1cc(Cl)cc(Cl)c1	-50.0	.	.	.	.
O=C(c1cccs1)N1CC(S(=O)(=O)C2CCCCC2)C1	0.0	.	.	.	.
O=C(NCCn1ccnc1-c1ncccn1)c1ccc2c(c1)OCO2	93.0*	.	.	.	.
O=S(=O)(c1ccc(OC(F)(F)F)cc1)N1CCC(O)(c2cccc(C(F)(F)F)c2)CC1	-5.7	1.4	3952	-6.7	-19.5
Cc1cn2nnc(C(=O)Nc3ccc(NC(=O)c4ccco4)cc3)c2c(=O)[nH]1	-10.0	.	.	.	.
COc1ccc(/C=C(/C(=O)Nc2ccccc2C(=O)NC(C)C)c2ccccc2)cc1	5.9	-2.4	17014*	-0.9	-7.3
O=C(Cn1ccc2ccccc21)N1CCSC(c2ccccc2Cl)CC1 (configuration not stated)	2.0	.	.	.	.
O=C(c1ccc([N+](=O)[O-])cc1)N(Cc1ccc(Cl)cc1)N1C(=O)CCCC1=O	1.4	-5.0	17414*	-1.6	-6.2
O=C(Nc1ccc(Cl)cc1)c1csc(-c2ccncc2)n1	-7.8	-0.6	3893	-0.6	1.7
Cc1cccc(-c2nc(CSc3nc4c(c(=O)[nH]3)CCC4)c(C)o2)c1	96.5*	-0.9	4401	3.2	3.6
Nc1nnc(COc2cccc(C(F)(F)F)c2)s1	-2.3	0.4	5746	-1.4	9.9
CCOC(=O)c1ccc(N2Cc3ccc(OC)c(OC)c3C2=O)cc1	-19.0	.	.	.	.
O=c1c2ccccc2sn1-c1nccs1	-7.8	101.7*	4744	-3.5	19.9
SMILES	SSB-PriA inh	BoNT-A LC inh2	Autofluor counter	Anthrax LF prot	BoNT-F LC inh
CN(c1cccc(NC(=O)Nc2cccc(Cl)c2)c1)S(C)(=O)=O	-1.5	0.0	4253	5.1	6.9
COc1ccc(SCC2CCN(C(=O)c3cccc(N(C)C)c3)CC2)cc1	42.0*	.	.	.	.
COc1ccc(C(=O)Cn2cnc3c(cnn3Cc3ccccc3F)c2=O)cc1	-3.0	.	.	.	.
CCOC(=O)N1CCC(NS(=O)(=O)c2ccc3c(c2)oc(=O)n3C)CC1	-9.8	1.5	16773*	2.4	-0.6
O=C(NC1CCCC1)C1CC(c2ccc(F)cc2)=NO1 (configuration not stated)	-20.4	-1.2	23071*	0.3	-5.0
COC(=O)CS[C@H]1CCN(C(=O)c2cc(-c3ccccc3)n[nH]2)C1	2.0	.	.	.	.
O=C(Nc1ccc(Cl)c2ncsc12)c1ccccc1F	-3.0	.	.	.	.
Cc1cc(C(=O)N2CCC3(CC2)OCCO3)cs1	-18.9	?	21544*	0.9	-4.1
Cc1c(NC(=O)c2cc(=O)[nH]c3ccccc23)c(=O)n(-c2ccccc2)n1C	-7.6	-2.7	17099*	-0.4	-5.3
COc1ccc(Nc2ccccc2N)cc1	82.5*	2.6	3649	-15.6	-41.1
O=C(CSc1nnc(Cc2cc(=O)[nH]c(=O)[nH]2)n1-c1ccc(Cl)cc1)NC[C@H]1CCCO1	-8.0	.	.	.	.
Cc1cc(NC(=O)c2ccccc2F)n(-c2nc3ccccc3s2)n1	-20.0	.	.	.	.
O=C(c1cccs1)c1ccc(CNC(=O)C2CC=CCC2)s1 (configuration not stated)	-17.0	.	.	.	.
Cc1occc1C(=O)N1CCN(C(c2ccccc2)c2ccccc2)CC1	16.2	-1.2	22960*	-0.9	-0.9

Screening data (PubChem BioAssay)
